# Mcl1-Noxa inh – disrupts binding of human Mcl-1 to Noxa peptide. AID 1022. inhibition, % at 21.7 µM. TR-FRET Mcl-1/Noxa peptide binding, 2 h. Q07820. 220,000 compounds, 1.5% hits;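 active = compounds that cut the protein-peptide binding signal by more than 50% relative to plate controls in a single-dose test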;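 also: His-tagged Mcl-1 with rhodamine Noxa BH3 peptide and terbium anti-His antibody; 0% = Mcl-1 plus Noxa peptide wells and 100% = peptide-only wells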
# Target sequence (Q07820 whole entry, looked up): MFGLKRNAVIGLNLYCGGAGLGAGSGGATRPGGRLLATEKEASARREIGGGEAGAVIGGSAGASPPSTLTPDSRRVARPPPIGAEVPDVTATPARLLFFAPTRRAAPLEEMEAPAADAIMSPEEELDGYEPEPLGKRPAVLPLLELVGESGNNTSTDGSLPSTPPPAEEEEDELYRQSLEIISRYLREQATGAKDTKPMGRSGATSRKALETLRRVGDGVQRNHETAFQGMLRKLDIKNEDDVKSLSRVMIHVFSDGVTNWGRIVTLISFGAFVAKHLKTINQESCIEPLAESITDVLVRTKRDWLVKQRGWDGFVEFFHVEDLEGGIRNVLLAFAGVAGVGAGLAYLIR
# Bcl-xL primary – Bcl-xL (human) inhibition; Q07817; GST-Bcl-xL / FITC-Bim BH3 peptide fluorescence polarization; inhibition, % at 10.9 µM; 320,000 compounds, 0.7% hits; AID 2129;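 active = inhibition above the mean of all tested compounds plus 3 SD, cutoff set per campaign, cut at about 30% in these data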;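 also: 0% = DMSO wells and 100% = unlabeled Bim-BH3 peptide competitor; inhibitors lower millipolarization by displacing the labeled peptide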
# Target sequence (Q07817 whole entry, looked up): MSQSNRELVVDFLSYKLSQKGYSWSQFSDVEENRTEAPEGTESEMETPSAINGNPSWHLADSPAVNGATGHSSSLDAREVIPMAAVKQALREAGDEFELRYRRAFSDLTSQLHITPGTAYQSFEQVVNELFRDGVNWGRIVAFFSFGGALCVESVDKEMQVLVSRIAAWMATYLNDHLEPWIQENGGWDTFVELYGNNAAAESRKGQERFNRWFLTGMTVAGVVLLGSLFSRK
# MCL1 BIM primary – disrupts human MCL1 binding to BIM-BH3 peptide | AID 2057 | 320,000 compounds, 0.68% hits | GST-MCL1 / FITC-Bim-BH3 fluorescence polarization | inhibition, % at 10.9 µM;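 active = inhibition above the mean inhibition of all tested compounds plus 3 SD, set per campaign, cut at about 40% in these data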;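 also: 0% = DMSO wells and 100% = unlabeled Bim-BH3 peptide control; higher means more loss of mP so more displacement of Bim peptide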
# Mcl1-Bid inh – disrupts binding of human Mcl-1 to Bid peptide; 220,000 compounds, 0.97% hits; TR-FRET Mcl-1/Bid-Dy647 peptide binding, 1536-well; AID 1021; inhibition, % at 21.7 µM; Q07820;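 active = compounds that cut the binding signal by more than half at the single screening dose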;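 also: His-tagged Mcl-1 with europium anti-His antibody binding Bid BH3 peptide; 0% = Mcl-1 plus peptide wells and 100% = peptide-only wells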
# Bim-Mcl-1 – human Bim-Mcl-1 interaction inhibition. Bead-based flow cytometry, Bim peptide-Mcl-1 binding. inhibition, % at 10 µM. 190,000 compounds, 0.1% hits. AID 1009; in the data active = inhibition above about 40%;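 also: 0% = no compound tracer wells and 100% = peptide blocker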
# GLD-1 TGE inh – GLD-1-TGE RNA interaction inhibition (C. elegans); purified GLD-1 + fluorescein TGE RNA, fluorescence polarization; Q17339; inhibition, % at 5.96 µM; 320,000 compounds, 0.44% hits;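 active = percent inhibition above a per-plate cutoff, the plate mean of test compounds plus 3 SD, cut at about 30% in these data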;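 also: 0% = DMSO wells with GLD-1 and probe and 100% = wells lacking GLD-1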
# The depositor's hits bear a star; nt = not tested or not shown. An excerpt weighted towards active compounds, which were near 2.3% of everything screened.
SMILES,Mcl1-Noxa inh,Bcl-xL primary,MCL1 BIM primary,Mcl1-Bid inh,Bim-Mcl-1,GLD-1 TGE inh
Cc1ccc(NC(=O)COC(=O)C2CCN(c3ccc(C(F)(F)F)cn3)CC2)cc1,nt,-6,-6,nt,nt,7
CC(C)(C)c1nc2ccccc2c2nnc(SCC(=O)Nc3nccs3)n12,18,2,2,-7,1,-3
CCc1ccc2[nH]c(=O)c(C(c3nnnn3CC3CCCO3)N3CCN4CCCC4C3)cc2c1 (centres undefined),10,7,6,95*,1,-2
Oc1ccc(N2CCN(Cc3nc4ccccc4[nH]3)CC2)cc1,nt,16,24,nt,nt,8
O=C(Nc1ccc(N2CCCC2)cc1)C(Cl)c1ccccc1 (centres undefined),56*,20,11,-69,0,0
COc1ccc(C(=O)OCC(=O)N2CCc3ccccc32)cc1S(=O)(=O)N1CCOCC1,nt,nt,nt,nt,nt,2
CC1CCCCC12NC(=O)N(Cn1nnc3ccccc3c1=O)C2=O (centres undefined),-5,0,-1,-13,-7,31*
COc1ccc(S(=O)(=O)N2CCC(C(=O)N[C@H](C(=O)N3CCCCCC3)C(C)C)CC2)cc1,nt,5,2,nt,nt,0
COc1ccc(CCN=C(N)NS(=O)(=O)c2ccc(F)cc2)cc1OC,nt,2,3,nt,nt,0
Cc1ccc(C)c(S(=O)(=O)ON2C(=O)c3ccccc3C2=O)c1,60*,-1,-8,-48,-15,0
O=c1c2ccccc2sn1-c1cc(S(=O)(=O)N2CCOCC2)ccc1N1CCOCC1,75*,-5,13,-27,-8,3
O=C(COc1ccccc1)NC1CCCc2ccccc21 (centres undefined),-2,1,5,-26,-4,1
COc1ccc(N/C(=C(/C(Cl)=C(Cl)Cl)[N+](=O)[O-])n2nnc3ccccc32)cc1,43,39*,41*,91*,0,18
O=C1C2CC=CCC2C(=O)N1Cc1nnc(-c2ccc(Cl)cc2)o1 (centres undefined),3,1,-7,-34,0,-4
O=C(COC(=O)C1CC2C=CC1C2)NCc1ccco1 (centres undefined),66*,5,33,-15,0,5
C=CCc1cc(Cl)ccc1OCCOCCNC(C)CC (centres undefined),33,-7,-15,40,-1,-3
Oc1c(Br)cccc1/C=N/c1ncn[nH]1,nt,-3,-7,nt,nt,1
COc1ccc(C2C3C(=O)N(N(C)c4ncc(C(F)(F)F)cc4Cl)C(=O)C3ON2C)cc1 (centres undefined),5,3,-3,7,-2,1
CCCOc1ccc(Cc2nn3c(=O)/c(=C/c4ccco4)sc3nc2=O)cc1,75*,16,18,0,-4,3
CCn1c(SCC(=O)Nc2ccccc2)nc2ccccc2c1=O,nt,1,-6,nt,nt,1
COc1cc(/C=N/NC(=O)C2c3ccccc3Oc3ccccc32)ccc1O,79*,0,3,10,13,-3
Cc1sc(-n2c(C)cc(/C=C3\SC(=S)NC3=O)c2C)c(C#N)c1C,75*,-32,-56,-56,0,-31
CC1CN(Cc2ccccc2Cl)CC(C)O1 (centres undefined),33,-2,-4,51*,-3,-2
O=C(NCc1cccnc1)c1cc2nc(-c3ccc4c(c3)OCO4)cc(C(F)(F)F)n2n1,47,5,3,83*,3,1
O=C(Nc1ccc(Cl)cc1)c1cc2c(cc1O)[nH]c1ccccc12,61*,-1,0,34,nt,10
SMILES,Mcl1-Noxa inh,Bcl-xL primary,MCL1 BIM primary,Mcl1-Bid inh,Bim-Mcl-1,GLD-1 TGE inh
CC(=O)c1ccc(C(=O)Nc2nnc(-c3ccc(Cl)cc3)o2)cc1,-67,4,6,-59,nt,0
O=C(Nc1nnc(-c2ccco2)s1)C1CCN(S(=O)(=O)c2ccc(Cl)cc2)CC1,nt,1,5,nt,2,4
CCc1c(C)nc2ncnn2c1N1CCC(C(=O)Nc2ccccc2)CC1,-26,5,1,-3,1,4
O=c1[nH]c(-c2ccccc2Cl)nc2c1sc(=S)n2-c1ccccc1,44,nt,nt,89*,1,nt
O=C(O)c1ccc(-n2c(/C=C/c3ccccc3)nc3ccccc3c2=O)cc1,nt,30*,-1,nt,nt,-5
Cc1cc2nc3c(=O)[nH]c(=O)[nH]c3nc2c([N+](=O)[O-])c1N,71*,nt,nt,-46,14,nt
CCC(OC(=O)c1nsc(Cl)c1Cl)C(=O)NCCc1ccccc1 (centres undefined),nt,-2,-9,nt,nt,-7
C/C(=N\NC(=O)c1cc(-c2cccc([N+](=O)[O-])c2)n[nH]1)c1ccccc1O,58*,-7,18,73*,0,13
Cn1c2ccccc2c(=O)c2ccc(NCCc3cccs3)cc21,nt,nt,nt,nt,nt,79*
CCC1(c2ccccc2)NC(=O)N(CC(=O)NCc2ccccc2OC)C1=O (centres undefined),nt,-2,-6,nt,nt,7
Cc1cc(NC(=O)CCC(=O)N(CCC(C)C)C(C(=O)NC2CCCC2)c2ccccc2C)no1 (centres undefined),nt,0,-5,nt,nt,-4
Cc1ccc(C(=O)Nc2ccc(N3CCCC3)cc2)c(C)c1,75*,1,6,-32,-1,1
Cc1c(Cc2ccccc2)c(=O)oc2cc(OCC(=O)N3CCC(C(N)=O)CC3)ccc12,nt,5,3,nt,nt,-1
Cn1nnnc1SCC(=O)Nc1ccc2c(c1)OCO2,-8,0,4,1,-1,0
O=C(NCCCN1CCCC1=O)C(=O)Nc1cccc(F)c1,nt,5,1,nt,nt,3
COc1ccc(/C=N/n2c(C)nc3ccccc3c2=O)cc1OC,nt,3,6,nt,nt,6
NC(=O)[C@@H]1CCCN1Cc1c(C(=O)N2CCc3ccccc3C2)nc2ccc(Cl)cn12,nt,41*,43*,nt,nt,36*
COc1cc(CNc2ccc3[nH]c(=O)[nH]c3c2)cc(Cl)c1OCC(=O)NC(C)(C)C,59*,10,16,-14,3,-1
COc1cc2c(C(=O)Nc3ccccc3F)cn(C)c(=O)c2cc1OC,nt,2,-2,nt,nt,2
Cc1cc(C(=O)O)ccc1-c1ccc(/C=C2\NC(=O)N(Cc3ccccc3Cl)C2=O)o1,61*,8,29,-16,1,-4
CCOC(=O)c1cc2occc2n1CC(=O)NC1CCCCC1C (centres undefined),13,4,6,99*,-1,-9
Cc1ccc2cc(/C=N/NC(=O)[C@H]3C[C@@H]3c3ccccc3)c(Cl)nc2c1,-2,-2,10,-4,-2,0
O=C1NC(=Nc2ccccc2)/C(=C/c2ccco2)S1,47,42*,47*,-32,-3,-36
Cc1cc(C)c(-c2c(O)c3cccnc3n(C)c2=O)c(C)c1,nt,0,-8,nt,nt,2
